The values that follow come from the OligoGym collection.
Also: reference of the scale not given here.

In the first assay the target is VDAC3. Description: pooled miR-30 sensor sort-seq; sequence = guide strand. The following applies: shRNA.
TATCAGTGTAAGCATGACCAGA had a sensor-assay potency score (higher = more potent) of -0.976. Sequence TTGGTTTTCAGGTCTATCTTGA displayed a sensor-assay potency score (higher = more potent) of 0.398. For the sequence TTCAGGTCTATCTTGACCATGC, the sensor-assay potency score (higher = more potent) is -0.432. Sequence TTGTCTGTGTTCCATTTCTGGG displayed a sensor-assay potency score (higher = more potent) of -1.15. Take TCTGGTAGATAGAACCTCCAAA: the sensor-assay potency score (higher = more potent) was -0.313.

For TTTCAGGTCTATCTTGACCATG, the sensor-assay potency score (higher = more potent) is -1.45. Still for that read-out and setting: the same measure for TTCATTTCTCTTCACTTCCAGG: -0.789; for TCCTTTGTTGAAGACATCCTTA: -0.879; for TAGAGTATTGTCTGTGTTCCAT: -0.216.

The sequence TTATATTTGGTTTCTAGGTTGC came in with a sensor-assay potency score (higher = more potent) of -0.0958. Same read-out and setting: the result for TTCAATCTTCTCATTCACCTTC reads 0.828; that for TCTATATCAACATTACTGCCAA, -0.2.

Another assay deals with VGLL2. Described as above. The note with it: shRNA.
In turn, TTACTTCTCTACCACAGTCTTA displayed a sensor-assay potency score (higher = more potent) of -0.551. TTGTCTAACAACAGCTGCATTT gave a sensor-assay potency score (higher = more potent) of -1.41. Still for that read-out and setting: the result for TTGGATTTGCTCTTTCAGCAGC reads -0.344.
